High-throughput results as filed in PubChem BioAssay.
Compounds with a hit are over-represented: about 11% of the library has one in this group of screens.
hNpr1 antagonist: blocks ANP-stimulated signaling of human Npr1 receptor; HEK293 hNpr1 GloSensor cGMP, ANP-stimulated luminescence; Potency, µM (doses to about 46.3 µM), hits mostly inhibitors; hit rate 1.6% among 76,000; AID 1347048; calls by dose curve; also: nearly all actives have a fitted effect of over 60% in size
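Compound pre-incubated 30 min at room temperature on GloSensor-loaded HEK293 cells stably carrying hNpr1 and the pGS-40F cGMP biosensor. Stimulation uses hNppA at 0.1 nM final; luminescence is taken at baseline and 20 min post-agonist.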
FLuc inh: Photinus pyralis luciferase inhibition; purified P. pyralis luciferase, luminescence, biochemical; P08659; Potency, µM (highest dose often 115 µM), most hits filed as inhibitors; hit rate 2.5% among 76,000; also: nearly all actives have a fitted effect of over 65% in size
Target sequence (P08659 whole entry, looked up): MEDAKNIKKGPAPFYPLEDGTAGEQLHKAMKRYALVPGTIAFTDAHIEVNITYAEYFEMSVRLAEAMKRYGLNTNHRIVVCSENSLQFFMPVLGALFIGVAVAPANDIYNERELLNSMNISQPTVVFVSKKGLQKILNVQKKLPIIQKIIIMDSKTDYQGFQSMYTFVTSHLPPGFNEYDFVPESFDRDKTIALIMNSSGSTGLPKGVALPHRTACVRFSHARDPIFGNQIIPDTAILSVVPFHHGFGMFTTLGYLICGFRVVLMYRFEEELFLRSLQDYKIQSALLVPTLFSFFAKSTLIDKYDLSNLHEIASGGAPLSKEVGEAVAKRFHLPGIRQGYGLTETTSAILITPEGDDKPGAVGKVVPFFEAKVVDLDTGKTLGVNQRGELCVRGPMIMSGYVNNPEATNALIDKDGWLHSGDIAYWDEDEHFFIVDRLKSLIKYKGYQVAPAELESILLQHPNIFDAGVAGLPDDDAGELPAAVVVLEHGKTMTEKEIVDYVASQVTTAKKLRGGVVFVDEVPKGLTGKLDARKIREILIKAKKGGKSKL
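Inhibitors were tested against purified firefly luciferase in a biochemical, low-substrate format (both substrates at 10uM) and luminescence measured with a CCD imager.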
3T3 cytotox: NIH 3T3 cell cytotoxicity; Potency, µM (doses to about 96.7 µM), most hits filed as inhibitors; NIH 3T3 viability, CellTiter-Glo ATP luminescence, 48-72 h; hit rate 4.3% among 94,000; AID 1345082; also: nearly all actives have a fitted effect of over 55% in size
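Cells were seeded at 400 per well, treated with pin-transferred compound, and kept 48 or 72 hr at 37 °C before CellTiter-Glo addition and luminescence imaging of cellular ATP.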
HEK cytotox: kills HEK 293 cells. HEK 293 viability, ATP luminescence (CellTiter-Glo), 48-72 h. Potency, µM (highest dose often 115 µM), usual class: inhibitors. hit rate 6.6% among 94,000. AID 1345083; also: nearly all actives have a fitted effect of over 60% in size
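CellTiter-Glo luminescence (cellular ATP) was read after 48 or 72 hr of compound exposure at 37 degree Celsius. Cells were HEK 293 plated at 250 cells/well.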
Hits are given with their value. Unless noted, calls follow the shape of the dose curve; as a rule, active = well fitted curve in the direction sought with a large enough effect; inconclusive = small, poorly fitted or top-dose-only effect, or another doubt; inactive = no such curve, though single readings can be large; an effect the other way counts as inactive or inconclusive.

Screening Cc1noc(C)c1[S+](=O)([O-])N1CCN(c2nccc(Nc3ccccc3F)n2)CC1 returned 3T3 cytotox inactive and HEK cytotox inconclusive.
`COc1ccccc1-c1nc(N2CCOCC2)cc2c1CN(Cc1cnn(C)c1)C2=O` gave hNpr1 antagonist inactive, FLuc inh inactive, 3T3 cytotox 25µM and HEK cytotox inactive.
For O=C(c1ccc2nnc(Cc3ccc(Cl)cc3)n2c1)N1CCOCC1 the results were 3T3 cytotox inactive and HEK cytotox inactive.
Screening Cn1nc(-c2cccc(F)c2)c(N2CCCCC2)c1NC(=O)Nc1ccccc1 returned 3T3 cytotox 28µM and HEK cytotox inconclusive.
Screening Cc1nn(-c2ccccc2)c2c1C(C(C)C)N(C1CCN(C(=O)c3ccc(F)cc3)CC1)C2=O (stereo not given) returned 3T3 cytotox inconclusive and HEK cytotox 35µM.
Screening Cc1ccccc1Cn1cc(-c2ccncc2)cc1C(=O)Nc1ccc2c(c1)OCO2 returned hNpr1 antagonist inactive, FLuc inh inconclusive, 3T3 cytotox inconclusive and HEK cytotox 35µM.
Screening CC(C)(C)CN1CCOC[C@H]1c1ncc(-c2ccc(Cl)cc2)[nH]1 returned hNpr1 antagonist inactive, FLuc inh inactive, 3T3 cytotox 89.1µM and HEK cytotox 79.4µM.
Screening Cc1cccc(CN2CCNc3cnc(OCc4cccnc4)cc3C2)c1 returned hNpr1 antagonist inconclusive, FLuc inh inactive, 3T3 cytotox inconclusive and HEK cytotox 100µM.
O=C(Nc1ccccc1)NC1CCCN(c2ccc3nnc(C4CC4)n3n2)C1 (stereo not given) was read as 3T3 cytotox inactive and HEK cytotox inactive.
Screening O=c1cc(-c2cccnc2)oc2c(-c3ccccc3F)nccc12 returned hNpr1 antagonist inactive, FLuc inh inactive, 3T3 cytotox 20µM and HEK cytotox inconclusive.
Screening CCN1c2cc(C(=O)Nc3ccc(Br)cc3)ccc2C(=O)N2CCCCC21 (stereo not given) returned hNpr1 antagonist inactive, FLuc inh inactive, 3T3 cytotox inconclusive and HEK cytotox inconclusive.
`CC(C)c1ccc(CC(=O)N2CCCc3ncc(C(=O)NCCN(C)C)cc32)cc1` gave hNpr1 antagonist inactive, FLuc inh inactive, 3T3 cytotox 100µM and HEK cytotox inconclusive.
`O=C(Nc1ccc(Cl)cc1)NC1CCN(c2nccc(Nc3ccccc3F)n2)CC1` gave 3T3 cytotox 40µM and HEK cytotox 35µM.
`O=C(c1ccc(F)cc1)N1CCC(C(=O)N2CCC(N3CCCC3=O)CC2)CC1` gave 3T3 cytotox inactive and HEK cytotox inactive.
Screening Cn1ccc(NC(=O)C2(C)CCCc3cnc(Nc4ccccc4)nc32)n1 (stereo not given) returned hNpr1 antagonist inactive, FLuc inh inactive, 3T3 cytotox inconclusive and HEK cytotox inconclusive.
`O=C1CC2(CCN(Cc3ccc(C(F)(F)F)cc3)CC2)Oc2ccccc2N1c1ccccc1` gave hNpr1 antagonist inactive, FLuc inh inactive, 3T3 cytotox 25µM and HEK cytotox 20µM.
For CC(C)C[C@@H]1N[C@H](C(=O)NC2CCC2)Cc2cn(Cc3nccn3C)c3cccc1c23 the results were hNpr1 antagonist inactive, FLuc inh inactive, 3T3 cytotox 79.4µM and HEK cytotox inconclusive.
`Cc1c(CN2CC(Oc3ccccc3C(=O)NCc3ccccc3)C2)cnn1C` gave hNpr1 antagonist inactive, FLuc inh inactive, 3T3 cytotox inactive and HEK cytotox inconclusive.
Screening O=C(C1CCCN1C(=O)c1ccccc1F)N1CCC(c2nc3ccncc3[nH]2)CC1 (stereo not given) returned 3T3 cytotox inactive and HEK cytotox inactive.
`Cc1ccc(CNC(=O)C2CCc3nc(N4CCN(C(=O)C(C)C)CC4)sc3C2)o1` (stereo not given) gave hNpr1 antagonist inactive, FLuc inh inactive, 3T3 cytotox inactive and HEK cytotox 79µM.
`COc1ccccc1Cn1c(=O)c(C(=O)N2CCN(C(=O)c3ccc(C)cc3)CC2)nc2cccnc21` gave 3T3 cytotox inconclusive and HEK cytotox inactive.
For COCCCn1c(=O)c(C(=O)NCCc2ccc(Cl)cc2)nc2cccnc21 the results were 3T3 cytotox inactive and HEK cytotox inconclusive.
Screening c1ccc2c(c1)CCCN2CCCNc1ncncn1 returned hNpr1 antagonist inactive, FLuc inh inactive, 3T3 cytotox inconclusive and HEK cytotox inconclusive.
`CC(C)(C)c1nnc2ccc(C(=O)NCCc3ccc(Cl)cc3)cn12` gave 3T3 cytotox inactive and HEK cytotox inactive.
C[C@H]1[C@@H]2[C@@H](O)C([C@H](C)C(=O)NCc3cccs3)CC[C@@]2(C)CC[C@@H]1NC(=O)c1cnccn1 (stereo not given in full) was read as hNpr1 antagonist inactive, FLuc inh inactive, 3T3 cytotox inactive and HEK cytotox inactive.
`O=C(CC1CCCCN(Cc2ccccc2)C1=O)N1CCc2ccccc2C1` (stereo not given) gave hNpr1 antagonist inactive, FLuc inh inactive, 3T3 cytotox inconclusive and HEK cytotox 44.7µM.
Screening CC1(c2ccccc2)N(Cc2ncccn2)C(=O)OC12CCN(C(=O)c1ccc(Oc3ccccc3)cc1)CC2 (stereo not given) returned hNpr1 antagonist inactive, FLuc inh inactive, 3T3 cytotox 39.8µM and HEK cytotox 39.8µM.
For COCCNC(=O)c1ccc2nnc(C3CCOCC3)n2c1 the results were 3T3 cytotox inactive and HEK cytotox inactive.
Screening Cc1cc(C)cc(NC(=O)c2cc(-c3ccc[nH]3)n[nH]2)c1 returned hNpr1 antagonist inactive, FLuc inh 20µM, 3T3 cytotox inconclusive and HEK cytotox inconclusive.
Cc1nc(CN2Cc3nc(-c4cccc(C(F)(F)F)c4)ccc3OCC2=O)cs1 was read as hNpr1 antagonist inactive, FLuc inh inactive, 3T3 cytotox 79µM and HEK cytotox 100µM.
CC(=O)N1CCN(c2nc3c(s2)CC(C(=O)NCc2cccc(Cl)c2)CC3)CC1 (stereo not given) was read as hNpr1 antagonist inactive, FLuc inh inactive, 3T3 cytotox inactive and HEK cytotox inconclusive.
Screening Oc1ccccc1CN1CC(CNc2cccnc2)C2(C1)CN(c1ccccc1)C2 (stereo not given) returned hNpr1 antagonist inactive, FLuc inh inactive, 3T3 cytotox inconclusive and HEK cytotox 63.1µM.
`Cc1cc(C)cc(-c2ccc(CN3CCCC(NC(=O)c4cccnc4)C3)cc2)c1` (stereo not given) gave 3T3 cytotox 20µM and HEK cytotox 20µM.
Screening COc1cccc(-c2cc(C(=O)NC3CCC3)c3cnn(C)c3n2)c1 returned 3T3 cytotox inconclusive and HEK cytotox 79µM.
COc1cccc(C(=O)N2CCC3(CC2)NC(=O)N(c2cccc(F)c2)N3)c1OC was read as hNpr1 antagonist inactive, FLuc inh inactive, 3T3 cytotox inactive and HEK cytotox inconclusive.
Screening CCOC(=O)N1CC(CN2C(=O)c3c(c(C)nn3-c3ccccc3)C2C2CC2)C1 (stereo not given) returned 3T3 cytotox 39.8µM and HEK cytotox 35.5µM.
Screening CCC1Oc2ccc(NC(=O)COc3ccccc3)cc2CN(Cc2ccc(OC)cc2)C1=O (stereo not given) returned hNpr1 antagonist inactive, FLuc inh inactive, 3T3 cytotox inconclusive and HEK cytotox inconclusive.
`CCC(=O)N1CCc2[nH]nc(C(=O)NCCCc3ccccc3)c2C1` gave hNpr1 antagonist inactive, FLuc inh inactive, 3T3 cytotox inconclusive and HEK cytotox inconclusive.
Screening CN(Cc1nccs1)Cc1cccn1C returned hNpr1 antagonist inactive, FLuc inh inactive, 3T3 cytotox inactive and HEK cytotox inconclusive.
`Cc1ccccc1CN1CC[C@H](c2nc3ncccc3[nH]2)C1` gave hNpr1 antagonist inactive, FLuc inh inconclusive, 3T3 cytotox inconclusive and HEK cytotox inconclusive.
